Measurements reported in PubChem BioAssay (NCATS).
Inconclusive results are not listed. Entries that show only a call come without a potency. Calls of active or inactive are those of the source. Calls follow the shape of the dose curve; as a rule, active = well fitted cell-killing curve with a large enough effect; inconclusive = small, poorly fitted or top-dose-only effect, or effect the other way; inactive = no such curve, though single readings can be large or run the other way.

experiment: Quantitative High-Throughput drug screen in 47 multiple myeloma cell lines against the NCATS MIPE library collection: Karpas620_DSMZ cell viability assay (AID 1918959); details: Karpas620 myeloma viability, CellTiter-Glo ATP luminescence, 48 h; series mostly up to 45.8 µM
Method in brief: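 qHTS of the MIPE 4.0 collection: 500 myeloma cells/well, 48 h drug exposure at 37C in 5% CO2, then CellTiter-Glo for 5 min at room temperature before luminescence reading.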
Also: nearly all actives have a fitted effect of over 30% in size.
Potency is read from the fitted curve at half-maximal effect.

Which Potency does the source give for `CC(C)N(CCNC(=O)CN1CCCC1=O)C(C)C` here?
The Potency was “inactive”.

For `CC[C@@]1(O)C(=O)OCc2c1cc1n(c2=O)Cc2cc3ccccc3nc2-1`, which Potency is on record?
Its Potency is 0.418 µM (active).

With `CCOC(=O)c1c(C(C#N)=CN)c2ccc(Cl)c(Cl)c2n1C` as the compound, how does the Potency read?
The Potency was “inactive”.

For `COc1ccc2c(c[n+](C)c3c4cc5c(cc4ccc23)OCO5)c1OC`, which Potency is on record?
The Potency was 5.9 µM (active).

With `C[C@@H]1[C@H](O)[C@@H](C)C=CC=CCCC=CC=CC=CC=C[C@H](O[C@H]2O[C@@H](C)[C@H](O)[C@@H](N)[C@@H]2O)CC2O[C@](O)(C[C@@H](O)[C@H](O)CC[C@@H](O)C[C@@H](O)C[C@@H](O)CC(=O)O[C@H]1C)C[C@H](O)[C@H]2C(=O)O` as the compound, how does the Potency read?
The Potency was “inactive”.

With `CO[C@H]1CCC(O[C@H]2C[C@H]([C@]3(C)CC[C@]4(C[C@H](O)[C@@H](C)[C@@H]([C@@H](C)C=C(C)C(=O)[C@H](C)C[C@H](C)C(=O)O)O4)O3)O[C@]3(O[C@@H]([C@H]4O[C@@](O)(CO)[C@H](C)C[C@H]4C)C[C@H]3C)[C@H]2C)O[C@H]1C` (some centres not stated) as the compound, how does the Potency read?
Its Potency is 0.264 µM (active).

Which Potency does the source give for `CCOP(=O)(OCC)C(C)NC(=O)N(CCCl)N=O` (configuration not stated) here?
The Potency was “inactive”.

Which Potency does the source give for `C[C@]12CCC(=O)C(O)=C1CC[C@@H]1[C@H]3CCC(=O)[C@@]3(C)CC[C@@H]12` here?
Its Potency is “inactive”.

With `O=C(N[C@H]1CN2CCC1CC2)c1ccc(Cl)cc1` as the compound, how does the Potency read?
Its Potency is “inactive”.

Which Potency does the source give for `COc1ccc2c(c1)CN(C)CC2c1ccc(Cl)c(Cl)c1` (configuration not stated) here?
Its Potency is 16.6 µM (active).

For `CCNC(=O)C[C@@H]1N=C(c2ccc(Cl)cc2)c2cc(OC)ccc2-n2c(C)nnc21`, which Potency is on record?
Its Potency is 1.05 µM (active).

Which Potency does the source give for `O=S(=O)(F)Cc1ccccc1` here?
The Potency was “inactive”.

For `Cc1c(C(=O)Nc2cccc(C(F)(F)F)c2)cc(-c2ccccc2)n1CCCN1CCOCC1`, which Potency is on record?
The Potency was 16.6 µM (active).

Which Potency does the source give for `C[C@H]([C@H](O)CCC(C)(C)O)[C@H]1CC[C@@]2(O)C3=CC(=O)[C@@H]4C[C@@H](O)[C@@H](O)C[C@]4(C)[C@@H]3CC[C@]12C` here?
Its Potency is “inactive”.

For `CC(=CCCC1=CCC(C2=CC(=O)OC2O)OC1O)CCC1=C(C)CCCC1(C)C` (configuration not stated), which Potency is on record?
Its Potency is “inactive”.

For `CCCN1CCO[C@@H]2c3cc(O)ccc3OC[C@@H]21`, which Potency is on record?
Its Potency is “inactive”.

For `COc1ccc2c(c1)[C@]13CCCCC1C(C2)N(C)CC3` (some centres not stated), which Potency is on record?
The Potency was “inactive”.

For `CCN(CC)C(=O)c1ccc(C2=CC3(CCNCC3)Oc3cccc(O)c32)cc1`, which Potency is on record?
Its Potency is “inactive”.

For `CCC(=O)OC1CCC2C3CCC4=CC(=O)CC[C@@]4(C)C3CC[C@]12C` (some centres not stated), which Potency is on record?
The Potency was “inactive”.

With `C[C@@H]1CC[C@H]2[C@@H](C)C(=O)O[C@@H]3O[C@@]4(C)CC[C@H]1[C@]32OO4` as the compound, how does the Potency read?
Its Potency is 5.9 µM (active).

Which Potency does the source give for `C[C@]12COC(=O)C[C@@H]1CC[C@@H]1[C@H]2CC[C@@]2(C)[C@H]1CC[C@]2(C)O` here?
The Potency was “inactive”.

Which Potency does the source give for `CC(C)N[C@@H]1CCn2c(=O)[nH]c3cccc(c32)[C@@H]1O` here?
The Potency was 5.26 µM (active).

For `c1ccc2c(CN3CCNCC3)cccc2c1`, which Potency is on record?
Its Potency is “inactive”.

For `CN(C)NC(=O)CCC(=O)O`, which Potency is on record?
Its Potency is “inactive”.

With `C[C@@]12OC(=O)[C@]1([C@@H](O)[C@@H]1C=CCCC1)NC(=O)[C@H]2CCCl` as the compound, how does the Potency read?
The Potency was 0.0093 µM (active).

For `COc1cc([C@@H]2c3cc4c(cc3[C@@H](O)C3COC(=O)C32)OCO4)cc(OC)c1O` (some centres not stated), which Potency is on record?
The Potency was 0.0187 µM (active).

For `CC1(N2CCC(n3c([C@@H]4CCCNC4)nc4ccccc43)CC2)CCCCCCC1`, which Potency is on record?
Its Potency is 9.35 µM (active).

With `C[C@@H]1O[C@@H](O[C@@H]2C=C3CC[C@@H]4[C@@H](CC[C@]5(C)[C@H](c6ccc(=O)oc6)CC[C@@]45O)[C@@]3(C)CC2)[C@H](O)[C@H](O)[C@H]1O` as the compound, how does the Potency read?
Its Potency is 0.0209 µM (active).

With `C#C[C@]1(O)C=C[C@@H]2[C@@H]3CCC4=CC(=O)CC[C@@H]4[C@H]3CC[C@@]21CC` as the compound, how does the Potency read?
The Potency was “inactive”.

With `COc1ccc(CC2NCCc3cc(OC)c(OC)cc32)cc1OC` (configuration not stated) as the compound, how does the Potency read?
The Potency was “inactive”.

experiment: Quantitative High-Throughput drug screen in 47 multiple myeloma cell lines against the NCATS MIPE library collection: KMM1_JCRB cell viability assay (AID 1918960); details: KMM1 myeloma viability, CellTiter-Glo ATP luminescence, 48 h; series mostly up to 45.8 µM
Method in brief: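 500 cells/well; MIPE 4.0 library pinned in; 48 h, 37 °C, 5% CO2; CellTiter-Glo ATP luminescence. Controls: DMSO = 100% viability, medium only = 0%.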

Which Potency does the source give for `CC(C)N(CCNC(=O)CN1CCCC1=O)C(C)C` here?
Its Potency is “inactive”.

Which Potency does the source give for `O=S(=O)(CC1CS1)c1ccc(Oc2ccccc2)cc1` (configuration not stated) here?
Its Potency is 5.9 µM (active).

With `C[C@@H]1[C@H](O)[C@@H](C)C=CC=CCCC=CC=CC=CC=C[C@H](O[C@H]2O[C@@H](C)[C@H](O)[C@@H](N)[C@@H]2O)CC2O[C@](O)(C[C@@H](O)[C@H](O)CC[C@@H](O)C[C@@H](O)C[C@@H](O)CC(=O)O[C@H]1C)C[C@H](O)[C@H]2C(=O)O` as the compound, how does the Potency read?
Its Potency is “inactive”.

With `CO[C@H]1CCC(O[C@H]2C[C@H]([C@]3(C)CC[C@]4(C[C@H](O)[C@@H](C)[C@@H]([C@@H](C)C=C(C)C(=O)[C@H](C)C[C@H](C)C(=O)O)O4)O3)O[C@]3(O[C@@H]([C@H]4O[C@@](O)(CO)[C@H](C)C[C@H]4C)C[C@H]3C)[C@H]2C)O[C@H]1C` (some centres not stated) as the compound, how does the Potency read?
Its Potency is 0.187 µM (active).

With `CCOP(=O)(OCC)C(C)NC(=O)N(CCCl)N=O` (configuration not stated) as the compound, how does the Potency read?
The Potency was “inactive”.

For `CCCN1CCO[C@@H]2c3cc(O)ccc3OC[C@@H]21`, which Potency is on record?
The Potency was “inactive”.

Which Potency does the source give for `C[C@]12COC(=O)C[C@@H]1CC[C@@H]1[C@H]2CC[C@@]2(C)[C@H]1CC[C@]2(C)O` here?
The Potency was “inactive”.

For `CC(C)N[C@@H]1CCn2c(=O)[nH]c3cccc(c32)[C@@H]1O`, which Potency is on record?
Its Potency is 0.743 µM (active).

For `CC(=O)O[C@@]12CO[C@H]1C[C@H](O)[C@@]1(C)C(=O)[C@H](O)C3=C(C)[C@@H](O)C[C@@](O)([C@@H](OC(=O)c4ccccc4)[C@@H]21)C3(C)C`, which Potency is on record?
The Potency was 1.18 µM (active).

Which Potency does the source give for `CN(C)NC(=O)CCC(=O)O` here?
The Potency was “inactive”.

With `CC1(N2CCC(n3c([C@@H]4CCCNC4)nc4ccccc43)CC2)CCCCCCC1` as the compound, how does the Potency read?
Its Potency is 16.6 µM (active).

Which Potency does the source give for `O=C(Nc1ccncc1)C(=O)c1cn(Cc2ccc(Cl)cc2)c2ccccc12` here?
Its Potency is 0.0187 µM (active).
